PubChem BioAssay (NCATS)
Where “and” joins values, the source holds several entries; their conditions need not be identical. Identical values can stand only once. Results filed as inconclusive are left out. Calls of active or inactive are those of the source. Unless noted, the call rests on the fitted dose curve; in most records, active means well fitted curve in the direction sought with a large enough effect; inconclusive means small, poorly fitted or top-dose-only effect, or another doubt; inactive means no such curve, though single readings can be large; an effect the other way counts as inactive or inconclusive.

Legend:
[1] = qHTS for Activators of Parkin Expression: LOPAC Validation Assay (FLuc Reporter) (AID 720573;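 further: 0% = DMSO and 100% = positive control compounds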)
In short: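 Readout is FLuc luminescence from neuronal reporter cells (Parkin promoter, FLuc plus NLuc) after 24 h compound exposure in dose response. Values normalized to neutral DMSO and positive-control compounds.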

[2] = target: T1, Hexokinase-4 (Homo sapiens) + Glucokinase regulatory protein (Homo sapiens) (UniProt P35557+Q14397); assay: qHTS assay for inhibitors of recombinant human GCK-GKRP interaction: Diaphorase-coupled assay (AID 743205)
T1 sequence (P35557 whole entry, looked up): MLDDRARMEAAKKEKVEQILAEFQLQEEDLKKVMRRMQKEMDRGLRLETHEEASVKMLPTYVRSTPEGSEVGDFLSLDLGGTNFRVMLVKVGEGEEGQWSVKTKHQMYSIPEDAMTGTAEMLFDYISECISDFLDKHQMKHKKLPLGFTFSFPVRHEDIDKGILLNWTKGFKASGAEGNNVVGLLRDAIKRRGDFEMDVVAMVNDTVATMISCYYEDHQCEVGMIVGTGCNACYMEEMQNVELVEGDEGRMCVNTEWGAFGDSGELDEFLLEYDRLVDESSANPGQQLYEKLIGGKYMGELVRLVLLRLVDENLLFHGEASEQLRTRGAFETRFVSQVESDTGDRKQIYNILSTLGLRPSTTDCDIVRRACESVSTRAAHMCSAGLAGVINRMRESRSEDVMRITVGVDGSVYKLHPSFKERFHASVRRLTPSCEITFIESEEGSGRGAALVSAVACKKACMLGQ
T1 sequence (Q14397 whole entry, looked up): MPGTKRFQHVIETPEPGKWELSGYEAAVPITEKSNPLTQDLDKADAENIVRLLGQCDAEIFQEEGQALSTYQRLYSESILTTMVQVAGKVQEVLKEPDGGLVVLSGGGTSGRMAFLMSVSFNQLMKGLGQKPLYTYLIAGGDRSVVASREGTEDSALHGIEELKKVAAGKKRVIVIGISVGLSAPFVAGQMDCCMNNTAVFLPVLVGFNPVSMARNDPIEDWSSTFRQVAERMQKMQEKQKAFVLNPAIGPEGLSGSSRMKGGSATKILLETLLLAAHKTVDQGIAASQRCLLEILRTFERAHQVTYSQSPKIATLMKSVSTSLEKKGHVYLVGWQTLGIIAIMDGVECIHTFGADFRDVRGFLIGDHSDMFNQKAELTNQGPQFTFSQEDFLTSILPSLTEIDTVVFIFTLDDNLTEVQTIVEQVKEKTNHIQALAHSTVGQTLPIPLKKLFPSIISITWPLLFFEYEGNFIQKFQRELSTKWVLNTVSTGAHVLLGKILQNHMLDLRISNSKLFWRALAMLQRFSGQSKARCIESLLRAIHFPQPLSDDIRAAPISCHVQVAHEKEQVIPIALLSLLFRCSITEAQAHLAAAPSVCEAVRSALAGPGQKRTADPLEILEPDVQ
In short: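 Signal derives from resorufin generated by diaphorase, linked to GCK turnover of glucose (5 mM) and ATP (0.4 mM). Enzyme complex was added after a 20-minute compound preincubation and monitored for 30 minutes.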

[3] = target: T1, Hexokinase-4 (Homo sapiens) + Glucokinase regulatory protein (Homo sapiens); assay: qHTS assay for inhibitors of recombinant human GCK-GKRP interaction: ADP-Glo assay (AID 743206);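 further: plate controls were DMSO plus enzyme for no effect and no enzyme for full effect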
In short: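 GST-GCK and FLAG-GKRP (15 nM each in the dispensed mix, with 2 uM S6P) react with 0.4 mM ATP and 5 mM glucose (final) in Hepes pH 7.6 for 60 min at room temperature. ADP is measured by ADP-Glo luminescence.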

[4] = target: T1, Hexokinase-4 (Homo sapiens) + Glucokinase regulatory protein (Homo sapiens); assay: qHTS assay for inhibitors of recombinant human GCK-GKRP interaction: HTRF assay (AID 743207);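 further: 0% = DMSO with GCK present and -100% = DMSO wells lacking GCK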
In short: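 Titration screening format: recombinant GST-GCK and FLAG-GKRP at 5 nM, S6P at 2 uM, labelled anti-tag antibodies, 60 min at RT, dual-wavelength HTRF readout.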

[5] = qHTS Assay for Identifying Gametocytocidal Compounds (AID 743244);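 further: on the % scale 0 is the no-effect control and ±100 the full control effect; actives lower the fluorescent signal which means gametocytes are killed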; settings: P. falciparum 3D7 stage III-V gametocytes, alamarBlue, 72 h; max response: stronger effect = lower value
In short: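 Fluorescence at Ex 525/Em 598 nm, recorded 24 h after alamarBlue addition, reports residual metabolic activity of 3D7 gametocytes (stages III–V) following 72 h compound exposure at 37 °C, 5% CO2.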

[6] = qHTS assay for measurement of the activity of small molecule inhibitors on Zika virus induced Caspase-3 activity in human astrocytoma cells (AID 1224859);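 further: plate controls were ZIKV-infected untreated cells for no effect and uninfected cells for full effect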
In short: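 Caspase activation in ZIKV-infected SNB-19 cells (2 FFU/cell, 6 h) measured by Caspase-Glo 3/7 luminescence after 30 min RT; compound pre-incubated 1 h; normalised to uninfected and infected controls.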

[7] = qHTS for Activators of Parkin Expression: LOPAC Validation Assay (NLuc Reporter) (AID 720572;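 further: 0% = DMSO and 100% = positive control compound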)
In short: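 Neuronal line stably carrying a FLuc/NLuc coincidence reporter under the Parkin promoter, seeded 24 h, then dosed in 7-point series for 24 h at 37 C. NLuc luminescence read after FLuc; normalized to DMSO and positive control (100%).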

[8] = qHTS assay for small molecule agonists of the antioxidant response element (ARE) signaling pathway measured by Nrf2-dependant transcriptional activity (AID 720636; active means well fitted curve in the direction sought with a large enough effect in the repeat runs; an effect the other way counts as inactive or inconclusive;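 further: HepG2 cells with an ARE-driven luciferase reporter; % of control where 0% means no effect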)
In short: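 ONE-Glo luminescence, read 30 min after reagent addition at room temperature, reflected ARE reporter activity in HepG2 cells that had been incubated with compound for 16 hr at 37 C in 1% dialyzed FBS.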

[9] = qHTS assay for small molecule antagonists of the retinoid-related orphan receptor gamma (ROR-gamma) signaling pathway - cell viability counter screen (AID 720652; active means well fitted curve in the direction sought with a large enough effect in the repeat runs; an effect the other way counts as inactive or inconclusive;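 further: CHO reporter cells with doxycycline-induced ROR-gamma expression; series mostly up to about 92 µM; compound exposure lasted 16 hr before ATP read; on the % scale 0 is the no-effect control and ±100 the full control effect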)
In short: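 CHO cells carrying TET-inducible ROR and RORE-luciferase reporter, plated 5 hr, then dosed with compound plus doxycycline. After 16 hr at 37 C, viability read as intracellular ATP by CellTiter-Glo luminescence.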

[10] = qHTS assay for small molecule agonists of the antioxidant response element (ARE) signaling pathway measured by Nrf2-dependant transcriptional activity - cell viability counter screen (AID 720653; active means well fitted curve in the direction sought with a large enough effect in the repeat runs; an effect the other way counts as inactive or inconclusive; further: on the % scale 0 is the no-effect control and ±100 the full control effect); settings: ARE-bla HepG2 viability, CellTiter-Glo ATP luminescence, 16 h; max response: stronger effect = lower value
In short: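 ARE-bla HepG2 cells (2,000/well) rested 5 hrs at 37C/5% CO2, then exposed to compounds in DMSO for 16 hrs. Viability was read in the same wells as intracellular ATP by luminescence, 30 min at room temperature after reagent addition.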

[11] = qHTS assay for cell viability of HEK293 cells (AID 743288); settings: ATP luminescence (CellTiter-Glo), 18 h; max response: stronger effect = lower value; further: on the % scale 0 is the no-effect control and ±100 the full control effect; nearly all actives have a fitted effect of over 50% in size
In short: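 Luminescent ATP quantitation served as the viability read-out. Cells (parental HEK293, 2,000/well) received compounds after at least 5 h at 37 C and were exposed for 18 h before a 30 min room-temperature reagent step.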

[12] = qHTS assay for cell viability of the p53RE-bla HCT-116 cell line (AID 743292); further: on the % scale 0 is the no-effect control and ±100 the full control effect; nearly all actives have a fitted effect of over 55% in size
In short: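 After plating at 4,000 cells per well and a 5 h rest at 37 C, HCT-116 cells carrying p53RE-bla received test chemicals in DMSO. Sixteen hours later at 37 C, CellTiter-Glo was added and luminescence recorded following 30 min at room temperature.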

CN(C)c1nc2c(Br)c(Br)c(Br)c(Br)c2[nH]1
inactive: Potency [1] | outcome [2] | Potency [3] | Potency [4] | max response [5] 21.9% | Potency [6]

NCC1OC(O[C@H]2[C@H](O)[C@@H](OC3C(O)C(N)CC(N)C3OC3OC(CO)C(O)C(O)C3N)O[C@@H]2CO)C(N)C(O)C1O (stereo not given in full)
inactive: Potency [7] | Potency [1] | Potency [3] | Potency [4] | max response [5] 40.6% | Potency [6]

Cc1nc2sccn2c(=O)c1CCN1CCC(=C(c2ccccc2)c2ccc(F)cc2)CC1
inactive: Potency [7] | Potency [1] | outcome [2] | Potency [3] | max response [5] 35.1% | Potency [6]

O=C(O)c1cc(O)c(O)c(O)c1
inactive: Potency [8] | Potency [9] | max response [10] -28.5% | max response [11] -7.89% | Potency [12] | Potency [6]

CC(C)Cc1ccc([C@H](C)C(=O)O)cc1
inactive: Potency [7] | Potency [1] | outcome [2] | Potency [3] | max response [5] -6.28% and 20.5% | Potency [6]
